KCNH2 3.1 inh: KCNH2 3.1 (human) potassium channel inhibition; U2OS KCNH2 3.1, thallium flux FluxOr; stronger effect = lower value; activity change, % (tested at about 1.8 µM); actives 0.95% (n = 340,000); AID 720553;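 active = maximum activity change below -70%; inconclusive = maximum activity change from -70% to -50%; inactive = maximum activity change above -50%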;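 also: thallium influx rate constant from kinetic fluorescence after stimulation buffer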
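Normalized rate constant (relative to positive and negative DMSO controls) derived from a 2 min kinetic fluorescence read after stimulation; U2OS cells expressing the 3.1 isoform via virus at 1.77 x 10^8 /mL.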
KCNH2 WT inh: inhibitors of human wildtype KCNH2 potassium channel. actives 0.37% (n = 340,000). Q12809. activity change, % at 1.84 µM. U2OS, BacMam KCNH2, thallium flux FluxOr; stronger effect = lower value. AID 720551;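 active = maximum activity change below -70%; inconclusive = maximum activity change between -70% and -50%; inactive = maximum activity change above -50%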
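U2OS cells transduced with wild-type KCNH2 virus are loaded with FluxOr dye for 45 min, and thallium flux is measured in kinetic reads before and after stimulation buffer. Rate constants are normalized to DMSO controls.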
GRP78 ERSR act: ER stress response induction in glioma | U87-MG GRP78 promoter luciferase reporter, 16 h | Potency, µM, usual class: activators | actives 0.02% (n = 420,000); active = well fitted activation curve with a large enough effect; inconclusive = small, poorly fitted or top-dose-only effect; inactive = no such curve, though single readings can be large or run the other way; also: series mostly up to about 76 µM; nearly all actives have a fitted effect of over 35% in size
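Stably transfected U87-MG glioma cells carrying a GRP78-based luciferase sensor; 16 h compound incubation. Luminescence end-point read 10 min after Bright-Glo addition at room temperature.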
TRPML1 inh: blocks the human TRPML1 channel; TRPML1-inducible cells, Ca2+ dye fluorescence, FDSS; stronger effect = lower value; inhibition of EC80 agonist-evoked calcium signal; activity change, negative = inhibition, % (concentration not given with the values); actives 0.02% (n = 390,000); in the data active = activity change below about -50%; inconclusive = between about -30% and that limit;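 also: stimulus is agonist 54-4 at its EC80 concentration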
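TRPML1-DL cells, Tet-induced overnight (~16 h, 37 °C) at 1,500 cells/well, were loaded with Ca8 no-wash dye plus quencher for 45-90 min at room temperature. Compounds were pinned during FDSS kinetic reading; agonist 54-4 at EC80 (4 uM final) then added.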
TRPML1 agonist: agonists of human TRPML1 channel; TRPML1-expressing cells, Ca2+ dye fluorescence, FDSS; actives 0.12% (n = 410,000); Q9GZU1; activation, % (no concentration beside the values); in the data active = activation above about 50%; inconclusive = mostly about 30% to 49%
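Tet-induced TRPML1-DL cells, 1,500 per well, cultured overnight, were loaded with a no-wash Ca2+ dye for 45–90 min. Calcium fluorescence was recorded on the FDSS for 110 s after compound addition, before the EC80 agonist (4 uM 54-4) was added.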
PTAP TSG101 blk: blocks PTAP/TSG101 interaction to inhibit HIV-1 budding. Q99816. Fluorescence polarization, FITC-PTAP peptide / Tsg101 binding. Potency, µM (series often up to 115 µM), actives largely listed as inhibitors. 340,000 tested, under 10 active. AID 493005; active = well fitted inhibition curve with a large enough effect in the main read-out, with a control signal flat, not every such curve was filed as active; inconclusive = small, poorly fitted or top-dose-only effect, or effect the other way, or a change in a side signal; inactive = no such curve, though single readings can be large or run the other way
Target sequence (Q99816 whole entry, looked up): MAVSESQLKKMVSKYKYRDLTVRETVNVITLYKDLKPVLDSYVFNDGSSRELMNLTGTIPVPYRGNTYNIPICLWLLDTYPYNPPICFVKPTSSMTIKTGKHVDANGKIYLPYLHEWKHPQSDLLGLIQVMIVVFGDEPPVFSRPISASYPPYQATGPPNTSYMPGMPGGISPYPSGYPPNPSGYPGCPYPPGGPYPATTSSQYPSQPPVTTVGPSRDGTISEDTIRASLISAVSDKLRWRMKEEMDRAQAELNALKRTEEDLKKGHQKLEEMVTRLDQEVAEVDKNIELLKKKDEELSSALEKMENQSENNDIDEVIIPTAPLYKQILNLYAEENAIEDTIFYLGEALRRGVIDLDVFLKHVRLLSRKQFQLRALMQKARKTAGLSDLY
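Compounds were pin-transferred onto Tsg101 binding domain (10 uM final) in HEPES pH 7.5 buffer, then FITC-PTAP peptide was added at 50 nM final. After 20 min at RT, polarization reported peptide displacement across a qHTS concentration series.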
Of the large screens only hits and unclear results are named; the others gave an inactive call; ! = not active in a repeat. Most compounds without a hit are left out; they make up all but 1% or so of the library.

c1ccc(Cc2noc(CN3CCN(C4CCc5ccccc5C4)CC3)n2)cc1 (stereo not drawn)	KCNH2 3.1 inh -126.9
COc1ccc(CN2CCCC(n3cc(C(=O)N4CCCCC4)nn3)C2)c(OC)c1 (stereo not drawn)	none (no result: KCNH2 3.1 inh, KCNH2 WT inh, TRPML1 inh, TRPML1 agonist, PTAP TSG101 blk)
O=C(OCc1csc(-c2ccccc2)n1)c1ccc(O)cc1	KCNH2 3.1 inh -80.1
NC(=S)NN=C1CSSC1	GRP78 ERSR act 35µM (no result: PTAP TSG101 blk)
CCOC(=O)c1cnc(-n2nc(C)cc2C)nc1NC1CCCCC1	KCNH2 WT inh -105
Cc1nc(N)[nH]c(=O)c1CCCNc1ccc([N+](=O)[O-])cc1	KCNH2 3.1 inh -119.2
Cc1cc(C(F)F)n2ncc(C(=O)N3CCc4ccccc4C3)c2n1	none
CCOc1ccccc1CN1CCN(Cc2[nH]c3ccccc3c2C)CC1CCO (stereo not drawn)	KCNH2 3.1 inh -74
Cc1ncc2c(c1CNC(=O)c1ccc3c(c1)OCO3)CCN(C(=O)/C=C/c1ccc(Cl)cc1)C2	none (no result: KCNH2 3.1 inh, KCNH2 WT inh, TRPML1 inh, TRPML1 agonist, PTAP TSG101 blk)
CCOc1ccc(CNc2ccc3c(c2)ncn3C(C)(C)C)cc1	KCNH2 3.1 inh -110.1
CCC1CN(CCNC(=O)c2ccccc2-n2cccn2)Cc2cc(OC)ccc2O1 (stereo not drawn)	none (no result: KCNH2 3.1 inh, KCNH2 WT inh, TRPML1 inh, TRPML1 agonist, PTAP TSG101 blk)
OC(COc1ccc(Cl)cc1)CN1C2=NCCCN2c2ccccc21 (stereo not drawn)	KCNH2 3.1 inh -97, KCNH2 WT inh -146
CCCn1cnc2cc(NCc3cccc(OC)c3)ccc21	KCNH2 3.1 inh -73.6
CCCn1c2ccccc2c2cnn(CC(=O)NCC3CCN(Cc4ccc(F)cc4)CC3)c(=O)c21	none (no result: KCNH2 3.1 inh, KCNH2 WT inh, PTAP TSG101 blk)
Cc1cccc(C(=O)Nc2nnc(SCC(=O)NC3CC3)s2)c1	TRPML1 inh -52.3
O=C(c1cnn2c(C(F)F)cc(C3CC3)nc12)N1CCc2ccccc2C1	none
Cn1nc(-c2ccccc2)c(C(=O)Nc2ccc(C(F)(F)F)cc2)c1Cl	KCNH2 3.1 inh -73
NC(=O)[C@@H]1CC2(CC(c3cccc(NC(=O)COc4ccc(Cl)cc4)c3)=NO2)CN1C(=O)COc1ccc(Cl)cc1 (stereo partly drawn)	none
Cc1c(C(=O)N(CCO)C(C)C)cnn1-c1ncc2c(n1)-c1ccccc1CCC2	none (no result: KCNH2 3.1 inh, KCNH2 WT inh, TRPML1 inh, TRPML1 agonist, PTAP TSG101 blk)
CN1CCN(CC(=O)Nc2c(C(=O)c3ccccc3)oc3ccccc23)CC1	KCNH2 3.1 inh -106, KCNH2 WT inh -101
Cc1cc(Cl)ccc1OC(C)C(=O)Nc1ccc([N+](=O)[O-])cn1 (stereo not drawn)	KCNH2 3.1 inh -94.3, KCNH2 WT inh -124.7
Cn1cc(CN2CCOc3ccc(C(O)C4CCCCC4)cc3C2)cn1 (stereo not drawn)	none (no result: KCNH2 3.1 inh, KCNH2 WT inh, TRPML1 inh, TRPML1 agonist, PTAP TSG101 blk)
CC(=O)c1ccc(NC(=O)C2CC(c3ccc(F)cc3)=NO2)cc1 (stereo not drawn)	KCNH2 3.1 inh -97.1
COc1cc(-c2cnc3ccccc3c2)cc2c1OCCN(C(=O)Cn1nccc1C)C2	none (no result: KCNH2 3.1 inh, KCNH2 WT inh, TRPML1 inh, TRPML1 agonist, PTAP TSG101 blk)
O=C1C=C(NCC2CCCO2)C2(CCCCC2)O1 (stereo not drawn)	KCNH2 3.1 inh -79
Cc1cccnc1-c1cccc2c1OC(CNC(=O)C(=O)c1ccccc1)C2 (stereo not drawn)	none (no result: KCNH2 3.1 inh, KCNH2 WT inh, TRPML1 inh, TRPML1 agonist, PTAP TSG101 blk)
Cc1ncsc1CCC(=O)N1CCCC(c2nc(-c3ccncc3)ncc2-c2ccccc2)C1 (stereo not drawn)	none (no result: KCNH2 3.1 inh, KCNH2 WT inh, TRPML1 inh, TRPML1 agonist, PTAP TSG101 blk)
CCN1C(=O)C(=CC=CN(C)c2ccccc2)SC1=S	KCNH2 WT inh -72, TRPML1 agonist inconclusive (no result: PTAP TSG101 blk)
CCCc1ccc(OCC(O)CN2CCN(c3ccccn3)CC2)cc1 (stereo not drawn)	KCNH2 3.1 inh -76.5
CCCCCn1c(=N)n(CC(O)COc2ccccc2OC)c2ccccc21 (stereo not drawn)	KCNH2 3.1 inh -107.4!, KCNH2 WT inh -84.5
CCCn1cnc2cc(NCc3ccc(Br)cc3)ccc21	KCNH2 3.1 inh -83.3
OC(COC(c1ccc(F)cc1)c1ccc(F)cc1)CN1CCc2ccccc2C1 (stereo not drawn)	KCNH2 3.1 inh -109.6
OC(CNCC1CCCO1)Cn1c2ccc(Cl)cc2c2cc(Cl)ccc21 (stereo not drawn)	KCNH2 3.1 inh -99, KCNH2 WT inh inconclusive
CC(/C=C/c1ccco1)=N\NC(=O)CNc1cccc(C)c1	KCNH2 3.1 inh -79.8
Cc1ccc(C(=O)NCC(=O)OCc2csc(-c3ccccc3)n2)cc1	none
Cc1ccc2nc(SCC(=O)NCC3Cc4cccc(-c5nc(C)cnc5C)c4O3)[nH]c2c1 (stereo not drawn)	none (no result: KCNH2 3.1 inh, KCNH2 WT inh, TRPML1 inh, TRPML1 agonist, PTAP TSG101 blk)
O=C(NCCc1ccccn1)C1CC12CCN(C(=O)c1cccc(C(F)(F)F)c1)CC2 (stereo not drawn)	none (no result: KCNH2 3.1 inh, KCNH2 WT inh, TRPML1 inh, TRPML1 agonist, PTAP TSG101 blk)
CCN1CCCC1CNCc1cc2c(OC)c(OC)c(OC)cc2nc1N(C)C (stereo not drawn)	none (no result: KCNH2 3.1 inh, KCNH2 WT inh, TRPML1 inh, TRPML1 agonist, PTAP TSG101 blk)
Cc1ccc(Nc2cc(C)nc3ncnn23)c(Cl)c1	none
Clc1ccc(CN2CCC(c3nc4ccc(Cl)cc4[nH]3)CC2)cc1	KCNH2 3.1 inh -96.6, KCNH2 WT inh -95.7

Source: PubChem (National Center for Advancing Translational Sciences (NCATS))
